Some test systems named below: HCT-15 colon; HT29 colon; SNB-75 CNS; SNB-19 CNS; U251 CNS; PC-3 prostate; SK-MEL-5 melanoma; UACC-62 melanoma; LOX IMVI melanoma; SK-MEL-28 melanoma; SK-MEL-2 melanoma; SN12C renal; UO-31 renal; TK-10 renal; ACHN renal; CAKI-1 renal; A498 renal; HL-60(TB) leukemia; CCRF-CEM leukemia; EKVX NSCLC.
Common to all, as to test: NCI-60 one-dose screen, 48 h (100 = growth as untreated, 0 = no growth, -100 = all killed)
Common to all, as to settings: 10 µM unless noted

Several values for one entry are separate records, joined by “and”; a condition that tells them apart may be missing. Equal entries are not always repeated. About 83,000 compounds went through this panel and 20% of them were active in at least one assay; those are over-represented in the sample as a whole.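 In brief: 96-well plates, 48 h treatment, single concentration, percent growth endpoint.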 Values without a mark were called inactive. Activity calls are given as the source filed them. How the source made its calls: active means growth percent below 10; inactive means the rest.

With `CCC(=O)C(CC(C)[N+](C)(C)C)(c1ccccc1)c1ccccc1` (stereo not drawn), the growth in the assay on HCT-15 colon was 97.6%; in the assay with HT29 colon, 108%; in the assay with SNB-75 CNS, 93.8%; in the assay on SNB-19 CNS it was 96.8%; in the assay with U251 CNS, 97.9%; in the assay with PC-3 prostate, 103%. Further, the growth was 97.2% in the assay with SK-MEL-5 melanoma; 101% with UACC-62 melanoma; 96.7% in the assay on LOX IMVI melanoma; 106% in the assay on SK-MEL-28 melanoma; 104% with SK-MEL-2 melanoma; 98.2% in the assay with SN12C renal. Further, the growth in the assay with UO-31 renal was 95.9%; in the assay on TK-10 renal, 98.1%; in the assay with ACHN renal, 102%; with CAKI-1 renal, 95.4%; in the assay on A498 renal, 111%; in the assay on HL-60(TB) leukemia, 109%. Also, the growth in the assay with CCRF-CEM leukemia is 114%.

For the compound `O=C(NC(Cl)=C(Cl)Cl)P(=O)(c1ccccc1)c1ccccc1`, the growth with HCT-15 colon was 105%; in the assay with HT29 colon, 112%; in the assay with SNB-75 CNS it was 92.3%; in the assay on SNB-19 CNS it was 96.1%; with U251 CNS it was 95.5%; with PC-3 prostate, 103%. The growth was 98.5% in the assay on SK-MEL-5 melanoma; 102% in the assay with UACC-62 melanoma; 101% with LOX IMVI melanoma; 99.6% in the assay with SK-MEL-28 melanoma; 107% in the assay with SN12C renal; 118% with TK-10 renal. For the same compound, the growth with ACHN renal was 112%; in the assay with CAKI-1 renal, 85.7%; with A498 renal it was 102%; with HL-60(TB) leukemia it was 110%; in the assay with CCRF-CEM leukemia it was 98.6%.

Consider `CCCCCCCCCCCCCCCCCCn1cc[n+](C)c1`, for which the growth is 3.3% (active) and -54.8% (active) in the assay with HCT-15 colon; -42.1% (active) and -36.8% (active) with HT29 colon; -74.4% (active) and -55.1% (active) in the assay with SNB-75 CNS; -47.5% (active) and -68% (active) in the assay on SNB-19 CNS; -0.673% (active) and -63.9% (active) in the assay with U251 CNS; -7.74% (active) and -8.63% (active) in the assay on PC-3 prostate. For the same compound, the growth in the assay on SK-MEL-5 melanoma was -81.1% (active) and -74.1% (active); in the assay with UACC-62 melanoma it was -70.9% (active) and -82.1% (active); in the assay on LOX IMVI melanoma it was 0.132% (active) and -52.2% (active); in the assay on SK-MEL-28 melanoma it was -49.4% (active) and -52.8% (active); in the assay with SK-MEL-2 melanoma, -61.3% (active) and -51.7% (active); in the assay with SN12C renal, -52.5% (active) and -68.4% (active). Also, the growth is -70.2% (active) and -72.4% (active) in the assay with TK-10 renal; -12.4% (active) and -43.5% (active) in the assay on ACHN renal; -67.3% (active) and -78.6% (active) in the assay on CAKI-1 renal; -50.9% (active) and -44.9% (active) with A498 renal; 34% and 67.8% in the assay with CCRF-CEM leukemia.

On to `O=c1[nH]c(=O)n(Cl)c(=O)n1Cl`, for which the growth in the assay on HCT-15 colon was 111% and 108%; with HT29 colon, 106% and 112%; with SNB-75 CNS, 124% and 105%; with SNB-19 CNS it was 106% and 98.2%; in the assay on U251 CNS, 98.5% and 113%; in the assay with PC-3 prostate, 98.8% and 98%. The growth is 103% and 93.7% with SK-MEL-5 melanoma; 98.7% and 101% with UACC-62 melanoma; 109% and 105% in the assay on LOX IMVI melanoma; 114% and 96.7% in the assay on SK-MEL-2 melanoma; 107% and 101% with EKVX NSCLC; 94.2% and 108% in the assay on SN12C renal. For the same compound, the growth in the assay on UO-31 renal is 84.3% and 86.7%; with TK-10 renal it was 115% and 117%; in the assay on ACHN renal, 109% and 107%; in the assay with CAKI-1 renal, 101% and 108%; in the assay on A498 renal, 106% and 127%.

As to `CN(C)[C@@H]1C(=O)C(C(N)=O)=C(O)[C@@]2(O)C(=O)C3=C(O)c4c(O)ccc(Cl)c4[C@@](C)(O)[C@H]3C[C@@H]12`, the growth was 89.6% and 105% in the assay on HCT-15 colon; 85.2% and 109% in the assay with HT29 colon; 87.2% and 84.1% in the assay with SNB-75 CNS; 98.4% and 97.9% with SNB-19 CNS; 89.9% and 103% in the assay on U251 CNS; 81.6% in the assay on PC-3 prostate. For the same compound, the growth in the assay with SK-MEL-5 melanoma is 98.9% and 100%; in the assay with UACC-62 melanoma, 72.9% and 89.5%; with LOX IMVI melanoma, 86% and 95.6%; with SK-MEL-28 melanoma it was 109% and 112%; in the assay with SK-MEL-2 melanoma, 81.6% and 24.7%; with EKVX NSCLC, 111% and 98.3%. Also, the growth was 93.7% and 103% in the assay with SN12C renal; 86.9% in the assay on TK-10 renal; 70.9% and 94.4% in the assay on ACHN renal; 73.1% and 99.6% in the assay on CAKI-1 renal; 92.2% and 110% in the assay on A498 renal; 100% with HL-60(TB) leukemia. In addition, the growth in the assay with CCRF-CEM leukemia is 94.1% and 101%.

As to `CC[C@H](C)[C@H]1O[C@]2(C=C[C@@H]1C)C[C@@H]1C[C@@H](C/C=C(\C)[C@@H](O[C@H]3C[C@H](OC)[C@@H](O[C@H]4C[C@H](OC)[C@@H](NC)[C@H](C)O4)[C@H](C)O3)[C@@H](C)/C=C/C=C3\CO[C@@H]4[C@H](O)C(C)=C[C@@H](C(=O)O1)[C@]34O)O2`, the growth with HCT-15 colon is -70.2% (active); in the assay on HT29 colon, -64.3% (active); in the assay on SNB-75 CNS, -72.7% (active); with SNB-19 CNS, 13.7%; with U251 CNS, -88.7% (active); in the assay with PC-3 prostate, -16.2% (active). Also, the growth in the assay on SK-MEL-5 melanoma was -95.5% (active); in the assay on UACC-62 melanoma, -53.1% (active); with LOX IMVI melanoma it was -92.3% (active); in the assay on SK-MEL-28 melanoma it was -79.2% (active); in the assay on SK-MEL-2 melanoma, -54.5% (active); with EKVX NSCLC, -40.9% (active). Further, the growth is -47.5% (active) with SN12C renal; -76% (active) in the assay with TK-10 renal; -33.9% (active) with ACHN renal; 18.7% in the assay on CAKI-1 renal; -7.23% (active) with A498 renal; -59.8% (active) in the assay with HL-60(TB) leukemia. In addition, the growth in the assay on CCRF-CEM leukemia was -43% (active).

Turning to `COc1ccc(O)c2c(=O)c3c(OC)cc4c(c3oc12)[C@@H]1C=CO[C@@H]1O4`, the growth is 53.3% in the assay with HCT-15 colon; 54.3% in the assay with HT29 colon; 38.5% in the assay on SNB-75 CNS; 81% in the assay with SNB-19 CNS; 73.4% in the assay on U251 CNS; 76.7% in the assay on PC-3 prostate. Besides, the growth in the assay with SK-MEL-5 melanoma is 25.9%; in the assay on UACC-62 melanoma, 7.2% (active); with LOX IMVI melanoma it was 72.6%; with SK-MEL-28 melanoma, 98.2%; in the assay on SK-MEL-2 melanoma, 6.45% (active); with EKVX NSCLC, 6.71% (active). Further, the growth with SN12C renal was 73.1%; with UO-31 renal, 51.9%; in the assay with TK-10 renal it was 36.8%; with ACHN renal, 5.59% (active); in the assay on CAKI-1 renal, 35.9%; with CCRF-CEM leukemia it was 92.6%.

On to `O=[N+]([O-])c1ccc(P(=O)(O)O)cc1`, for which the growth in the assay on HCT-15 colon is 103%; in the assay on HT29 colon, 100%; in the assay on SNB-75 CNS, 80.2%; in the assay on SNB-19 CNS, 108%; in the assay with U251 CNS, 96.2%; in the assay with PC-3 prostate, 91.3%. Moreover, the growth in the assay with SK-MEL-5 melanoma is 109%; with UACC-62 melanoma it was 105%; with LOX IMVI melanoma it was 93.2%; in the assay with SK-MEL-28 melanoma, 109%; in the assay on SK-MEL-2 melanoma, 103%; in the assay with SN12C renal, 101%. The growth is 81.5% in the assay with UO-31 renal; 101% with TK-10 renal; 98.8% with ACHN renal; 95.7% with CAKI-1 renal; 97.1% in the assay with CCRF-CEM leukemia.

The values above are taken from PubChem BioAssay (NCI).
